Structures are written as SMILES. Hit rate of the full screen: of about 2,100 compounds, about 1,100 (52%) were called active. Another 27% or so got no clear call; they are omitted. So high a share suggests a set chosen from earlier hits. The list shows a part of the results. Unmarked numbers belong to inactive results. Calls follow the shape of the dose curve; as a rule, active = well fitted inhibition curve with a large enough effect; inconclusive = small, poorly fitted or top-dose-only effect; inactive = no such curve, though single readings can be large or run the other way.

Max response and Potency data for 59 compounds are collected here from PubChem BioAssay AID651813 (National Center for Advancing Translational Sciences (NCATS), 2012).
Potency is read from the fitted curve at half-maximal effect.

Chain of DNA dC->dU-editing enzyme APOBEC-3G (Homo sapiens) (Q9HC16 whole entry, looked up): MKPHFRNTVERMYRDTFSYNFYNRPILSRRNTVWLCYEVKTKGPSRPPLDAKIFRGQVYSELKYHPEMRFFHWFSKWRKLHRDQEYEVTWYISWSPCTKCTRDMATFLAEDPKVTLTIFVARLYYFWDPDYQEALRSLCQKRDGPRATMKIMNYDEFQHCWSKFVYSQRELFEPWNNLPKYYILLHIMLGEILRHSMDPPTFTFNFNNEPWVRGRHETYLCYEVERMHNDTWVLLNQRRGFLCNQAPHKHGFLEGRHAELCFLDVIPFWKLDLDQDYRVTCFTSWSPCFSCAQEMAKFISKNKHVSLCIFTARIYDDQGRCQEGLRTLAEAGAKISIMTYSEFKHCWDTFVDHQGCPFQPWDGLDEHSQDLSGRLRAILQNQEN

This assay addresses DNA dC->dU-editing enzyme APOBEC-3G (Homo sapiens) (UniProt Q9HC16). In words: qHTS for inhibitors of Vif-A3G interactions: Cherry picks counterscreen.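 Also: hits raise yellow fluorescence by blocking Vif-driven A3G-eYFP degradation; nearly all actives have a fitted effect of over 70% in size.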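 As to Max response: max response given as percent of control signal.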 The conditions noted are these: HeLa A3G-eYFP + Vif (tagged APOBEC3G with the HIV-1 protein that degrades it), eYFP fluorescence, 24 h. Put shortly:
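HeLa cells stably expressing A3G-eYFP and Vif were treated for 24 h at 37 deg C with compounds at several concentrations; yellow fluorescence (Ex 488 nm, Em 500-530 nm) read by Acumen Explorer, MG132 as positive control.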
For orientation: In qHTS, concentration-response curves come from the screen itself.
For the compound `Cc1cccc(C(=O)Nc2nnc(C3=COCCO3)o2)c1`, the max response was -1.82%. In the case of `Cc1cccc(N2CCN(C(=O)c3cccc(N4CCCC4=O)c3)C(C)C2)c1` (centres undefined), the Potency is 14 µM (active).

In the case of `Cc1ccc(NC(=S)NC(=O)c2ccc(F)cc2)cc1S(=O)(=O)Nc1cccc(Cl)c1`, the max response was -21.2%. Consider `COc1ccc(NC(=O)c2c(Cl)n(C)c3ccccc23)cc1`, for which the Potency is 14 µM (active). Regarding `CCOC(=O)CN1C(=O)S/C(=C/c2ccc(N3CCCCC3)o2)C1=O`, the max response was 55%. For `CCOc1ccc2nc(N3C(=O)/C(=C/c4ccc(Cl)cc4)NC3=S)sc2c1`, the Potency is 18.4 µM (active). Take `Cc1cc(C)nc(NC(=S)Nc2cccc(Cl)c2Cl)c1`: the max response is 1.24%. With `Cc1ccc(/C=C2/NC(=O)N(Cc3ccccc3)C2=O)s1`, the Potency was 20.6 µM (active). Turning to `CCOC(=O)c1ccc(/C=C2/C=C(c3ccccc3)N(c3ccc(Cl)c(C(=O)O)c3)C2=O)cc1`, the Potency was 20.6 µM (active).

As to `CCc1ccc(NC(=O)c2sc3nc(C)c(C(=O)Nc4ccc(C)cc4C)c(-c4ccco4)c3c2N)cc1`, the Potency was 23.1 µM (active).

For the compound `Cc1ccc(NC(=O)c2ccc([N+](=O)[O-])s2)cc1S(=O)(=O)N1CCOCC1`, the max response was -5.77%. As for `O=C(O)c1ccccc1N/N=C/c1c(Sc2nnnn2-c2ccccc2)nc2ccccn2c1=O`, the Potency was 4.44 µM (active). With `CC(/C=C/c1ccc(N(C)C)cc1)=N\N=C(/N)SC1CC(=O)N(c2ccc(C(=O)O)cc2)C1=O` (centres undefined), the max response was -29.3%. With `Cc1cc(/C=N/NC(=O)c2cc3ccccc3o2)c(C)n1C`, the max response was -4.16%. In the case of `COc1ccc(-c2cc3ccccc3oc2=O)cc1NC(=S)NC(=O)c1ccc2c(c1)OCCO2`, the max response was -2.77%.

On to `CC(=O)Oc1c(-c2ccc(Br)o2)oc2ccccc2c1=O`, for which the max response was -10.4%. With `O=[N+]([O-])c1ccc(/C=C/C2=NN(c3ccccc3)C(c3ccco3)C2)o1` (centres undefined), the Potency was 2.31 µM (active). Regarding `O=c1[nH]c(-c2cccnc2)nc2sc(-c3ccccc3)cc12`, the Potency is 0.627 µM (active). In the case of `O=[N+]([O-])c1ccc(-c2ccc(/C=N/Nc3nc(NCc4ccccc4)nc(N4CCOCC4)n3)o2)cc1`, the Potency was 10.3 µM (active). As for `C=CCNC(=O)C(C#N)c1nc2ccccc2nc1N1CCN(Cc2ccccc2)CC1` (centres undefined), the max response was -10.2%.

Consider `COc1ccc(NC(=O)C2Cc3c(-c4cccc(C(C)=O)c4)ccnc3O2)cc1` (centres undefined), for which the Potency is 3.96 µM (active). With `COc1ccc(OC)c(NC(=O)c2sc3nc(Cc4ccccc4)cc(C(F)(F)F)c3c2N)c1`, the Potency is 3.66 µM (active). In the case of `C1=Cc2ccccc2/C1=C\c1cc2c3c(c1)CCCN3CCC2`, the Potency was 13 µM (active). As to `CCc1ccc(CNC(=O)Cc2ccc(NC(=O)C3=C(C)OCCS3)cc2)cc1`, the Potency is 0.886 µM (active). In the case of `Cc1ccc(-c2cn3nc(-c4ccccc4)c(-c4ccccc4)nc3n2)cc1`, the Potency was 16.4 µM (active). Consider `FC(F)(Cl)c1nnc2ccc(Cl)nn12`, for which the Potency was 6.27 µM (active). In the case of `COC(=O)c1sccc1S(=O)(=O)N(CC(=O)Nc1cc(F)ccc1F)c1ccc(C)c(C)c1`, the max response was -2.7%. For the compound `CSc1nsc(/C=C/Nc2ccc(C)cc2)c1C#N`, the Potency was 15.8 µM (active).

Turning to `CC(C)COc1ccc(C(=O)N/C(=C/c2cccc([N+](=O)[O-])c2)C(=O)O)cc1`, the max response was 13.2%. With `Cc1nonc1NC(=O)CSc1nc2c(C)cccc2cc1C#N`, the Potency was 20.6 µM (active). For `COc1ccc(C)cc1NCc1cc(=O)oc2cc(-c3ccccc3)c(O)cc12`, the max response was -4.57%. Regarding `COc1ccc(-c2cc(C(F)F)n3ncc(C(=O)N4CCc5ccccc54)c3n2)cc1`, the Potency was 2.23 µM (active). On to `C[n+]1cc(C(=O)N2CCCCC2)ccc1/C=C/c1c[nH]c2ccccc12`, for which the Potency is 17.7 µM (active).

`Cc1ccc(/C=C2/CNC/C(=C/c3ccc(C)cc3)C2=O)cc1`: the Potency is 5.59 µM (active). As for `C[C@@H]1O[C@@H](O[C@@H]2C(=O)c3c(O)cc(O)cc3O[C@H]2c2ccc(O)c(O)c2)[C@H](O)[C@H](O)[C@H]1O`, the max response was -0.692%. For `Nc1c(C(=O)c2ccc(Cl)cc2)sc2nc3c(cc12)CCC3`, the Potency is 16.4 µM (active). In the case of `N#C/C(=C/c1ccc(N2CCCCCC2)o1)c1cccc(F)c1`, the Potency was 4.61 µM (active). In the case of `C=CCOC(=O)C1=C(C)Nc2nnnn2C1c1cccs1` (centres undefined), the max response is -7.35%. Regarding `CC(=O)C1=C(C)NC(SCC(=O)c2ccc(Cl)cc2)=C(C#N)C1c1ccco1` (centres undefined), the Potency was 16.4 µM (active).

For `CCCCCn1c(=O)[nH]c2cc(C(=O)Nc3cc(OC)cc(OC)c3)ccc2c1=O`, the max response was -23.9%. With `CCCN1C(=O)C(Cc2nc3ccccc3c(=O)n2CC)c2cc(Br)ccc21` (centres undefined), the max response was 11.6%. Consider `O=C(Nc1cc(=O)[nH]c(=O)[nH]1)c1cc(Cl)ccc1Cl`, for which the Potency is 3.14 µM (active). On to `CCC[N+](C)(C)c1ccc(/C=C/c2ccncc2)cc1`, for which the Potency was 16.4 µM (active).

`Cc1ccc2ccc3c(c2n1)NS(=O)(=O)c1ccc(C(F)(F)F)cc1-3`: the Potency was 11.6 µM (active). With `CCOC(=O)Cc1csc(NC(=O)c2sc3nc4c(C)cc(C)cc4cc3c2N)n1`, the Potency was 20.6 µM (active). For the compound `COc1ccc(C)c(Cn2c(-c3nonc3N)nc3ccccc32)c1`, the Potency was 3.14 µM (active). As to `Oc1cccc(Nc2nc(O)c(/C=C3\C=Nc4ccccc43)s2)c1`, the Potency was 20.6 µM (active). With `Cc1cccc(N2CCN(C(=O)c3ccncc3)CC2)c1C`, the Potency is 12.5 µM (active).

On to `COc1ccc(/C=C/C=C2\NC(=S)NC2=O)cc1`, for which the max response was -11.7%. Take `O=C1CSC(=S)N1Cc1cccnc1`: the Potency was 4.11 µM (active). As for `O=C(/C=C/c1ccc(Cl)cc1)c1ccc([N+](=O)[O-])o1`, the Potency was 12.5 µM (active). Turning to `O=C1NC(c2ccc(Br)cc2)Nc2ccccc21` (centres undefined), the Potency is 17.7 µM (active). Regarding `Cc1cccc(N=C2NC(=O)/C(=C/c3cccn3C)S2)c1`, the max response was -23.6%. `O=C(/C=C/c1ccco1)NC(=S)Nc1cccc(-c2nc3ccccc3o2)c1`: the Potency was 4.98 µM (active).

Take `CCOc1cc(/C=C(/C#N)C(=O)Nc2ccc(O)cc2)cc(Br)c1O`: the Potency is 17.7 µM (active). Consider `N#CC(C(=S)Nc1ccccc1)c1nc2ccccc2[nH]1` (centres undefined), for which the max response is -4.48%. With `COc1ccc(C(=O)c2cc([N+](=O)[O-])ccc2N2CCCC2)cc1`, the Potency is 7.04 µM (active). For the compound `Cc1cc(C)cc(NC(=S)NC(=O)C2CC2)c1`, the max response is -14.6%. Take `N#CC1=C(N)C(C#N)(C#N)[C@H](c2c(F)cccc2F)[C@H]2CC3(CC=C12)OCCO3`: the Potency was 16.4 µM (active).
